OTUD3 block: inhibitors of human OTUD3 deubiquitinase | OTU domain-containing protein 3 (Homo sapiens), Q5T2D3 | purified OTUD3, Ub-rhodamine fluorescence, 2 h | inhibition, % at 25 µM | hit rate 0.7% among 47,000
USP30 block: inhibitors of human USP30 deubiquitinase; purified USP30, Ub-rhodamine cleavage fluorescence; inhibition, % at 25 µM; hit rate 5.3% among 47,000; AID 1645860, 2021
Target sequence (Q70CQ3 whole entry, looked up): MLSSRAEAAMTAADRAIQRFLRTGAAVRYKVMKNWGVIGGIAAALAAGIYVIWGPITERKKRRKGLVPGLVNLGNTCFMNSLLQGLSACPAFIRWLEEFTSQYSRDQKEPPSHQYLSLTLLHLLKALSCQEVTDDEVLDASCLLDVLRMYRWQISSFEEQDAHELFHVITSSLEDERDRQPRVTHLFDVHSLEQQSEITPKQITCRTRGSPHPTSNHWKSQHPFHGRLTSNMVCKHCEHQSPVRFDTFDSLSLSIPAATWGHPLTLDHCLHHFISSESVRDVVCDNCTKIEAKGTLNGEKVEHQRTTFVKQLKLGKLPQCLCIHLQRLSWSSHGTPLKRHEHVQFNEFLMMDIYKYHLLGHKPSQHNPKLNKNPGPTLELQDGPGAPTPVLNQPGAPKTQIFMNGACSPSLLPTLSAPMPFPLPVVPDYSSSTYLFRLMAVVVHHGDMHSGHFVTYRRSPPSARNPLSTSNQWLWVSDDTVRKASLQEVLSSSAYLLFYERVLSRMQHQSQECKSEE
USP28 block: inhibitors of human USP28 deubiquitinase; Ubiquitin carboxyl-terminal hydrolase 28 (Homo sapiens), Q96RU2; purified USP28, Ub-rhodamine cleavage fluorescence, 30 min; inhibition, % at 25 µM; hit rate 3% among 47,000; AID 1645857, 2021
USP17 inh: inhibitors of human USP17 deubiquitinase; purified USP17, Ub-rhodamine cleavage fluorescence, 3 h; inhibition, % at 50 µM; AID 1645855, 2021; hit rate 6.5% among 47,000
* marks the source's active call; other numbers are inactive results. This is a sample that favours compounds with a hit; in the whole collection about 11% have one here. Rule as the data show it: active = inhibition above about 30%; inactive = the rest.

Cc1[nH]nc(-n2cnnc2)c1NS(=O)(=O)c1ccc(CC(C)C)cc1 was read as OTUD3 block -5.1, USP30 block -1.7, USP28 block -5.0 and USP17 inh -3.9.
For CC(C)(C)CC(=O)N1C[C@@H]2c3nc(NCC4CC4)ncc3CS(=O)(=O)[C@@H]2C1 the results were OTUD3 block -2.4, USP30 block 9.6, USP28 block -0.3 and USP17 inh -2.2.
Screening Cc1ccccc1CNC(=O)c1cccc(-c2cnc(N3CCCC3)nc2)c1 returned OTUD3 block 10.4, USP30 block 32.4*, USP28 block 8.4 and USP17 inh 4.6.
`COc1ccc(-n2nnc(C(=O)Nc3cccc(F)c3)c2C)cc1` gave OTUD3 block 13.0, USP30 block 27.0, USP28 block 17.8 and USP17 inh 48.1*.
`COc1ccc(-n2nnc(C(=O)Nc3ccc(F)cc3)c2C)cc1` gave OTUD3 block 11.6, USP30 block 16.9, USP28 block 3.9 and USP17 inh 50.2*.
For O=C1c2c(O)ccc(O)c2C2(Oc3cccc4cccc(c34)O2)C2OC12 (configuration not stated) the results were OTUD3 block 68.4*, USP30 block 89.3*, USP28 block 71.6* and USP17 inh 96.7*.
`COc1ccccc1N1CCN(C(=O)c2ccc3c(=O)n(CCc4ccccc4)c(=O)[nH]c3c2)CC1` gave OTUD3 block 5.2, USP30 block 35.4*, USP28 block 7.8 and USP17 inh 20.3.
For Cc1cc2cc(CNC(=O)NC3CCCCC3)ccc2n1C the results were OTUD3 block -28.4, USP30 block -83.5, USP28 block -13.9 and USP17 inh 33.1*.
For CC1CCN(C(=O)c2ccc(-n3cc(CNC(=O)C4CC4)cn3)cc2)CC1 the results were OTUD3 block -7.0, USP30 block -7.4, USP28 block -9.1 and USP17 inh -11.3.
For COc1ccccc1OCc1ccc(C(=O)Nc2ccc(F)cc2C)cc1 the results were OTUD3 block -1.5, USP30 block 12.6, USP28 block -2.0 and USP17 inh 52.6*.
For O=C(Cc1noc2ccccc12)NCC(=O)Nc1ccc(Cl)cc1 the results were OTUD3 block 8.8, USP30 block 24.6, USP28 block 22.5 and USP17 inh 77.0*.
CC(C)c1ccc(Sc2ccc(N3CCC(C(=O)O)CC3)nn2)cc1 was read as OTUD3 block -2.9, USP30 block 19.3, USP28 block 6.0 and USP17 inh 15.3.
Cc1ccc(-c2nc(NC(=O)Nc3ccc(C(F)(F)F)cc3)sc2C)cc1Cl was read as OTUD3 block 0.1, USP30 block 5.1, USP28 block -1.8 and USP17 inh 32.8*.
`COc1ccc(Cl)cc1NC(=O)Cn1c(=O)n(CCCCC(=O)NCCc2ccccc2)c(=O)c2ccccc21` gave OTUD3 block 14.4, USP30 block 5.0, USP28 block 1.3 and USP17 inh 13.8.
COc1cccc(C2c3[nH]c4ccccc4c3C[C@@H]3C(=O)N(CCCN4CCOCC4)CC(=O)N23)c1 (some centres not stated) was read as OTUD3 block -9.2, USP30 block 36.7*, USP28 block -12.3 and USP17 inh -16.8.
CN1C(=O)CO[C@H](c2ccc(NC(=O)c3cccc(C#N)c3)cc2)[C@H]1CO was read as OTUD3 block -1.0, USP30 block 10.1, USP28 block -5.8 and USP17 inh 19.2.
Screening O=C(Nc1ccc(Cc2ccncc2)cc1)c1ccccc1Br returned OTUD3 block -5.8, USP30 block 2.0, USP28 block 11.4 and USP17 inh 3.6.
For Cc1ccc(NC(=O)CSc2nnc(-c3cnccn3)n2Cc2ccco2)cc1 the results were OTUD3 block -0.5 and USP17 inh 53.4*.
`Cc1ccc(Cn2cc(-c3noc(-c4ccncc4)n3)nn2)cc1` gave OTUD3 block 11.0, USP30 block 25.7, USP28 block 8.3 and USP17 inh 79.1*.
Screening COc1ccc(NC(=O)CC2(c3ccc(C)cc3)CCOC(C)(C)C2)cc1 (configuration not stated) returned OTUD3 block -5.8, USP30 block 3.4, USP28 block -5.0 and USP17 inh -4.3.
CC(C)Cc1nc2sc3c(SCCc4ccccc4)ncnc3c2c2c1COC(C)(C)C2 was read as OTUD3 block 8.8, USP30 block 16.5, USP28 block 3.9 and USP17 inh 9.3.
`COc1cccc(CNC(=O)C2Oc3ccccc3NC2=O)c1` (configuration not stated) gave OTUD3 block 1.2, USP30 block -10.5, USP28 block -2.2 and USP17 inh -1.4.
Cc1ccc(C2=NCCNC3=C2C(c2ccccc2F)N(c2ccccc2)C3=O)cc1 (configuration not stated) was read as OTUD3 block 11.1, USP30 block 36.4*, USP28 block 13.0 and USP17 inh 3.7.
`Cn1nc(-c2ccccc2)c(COC(=O)c2ccc([N+](=O)[O-])cc2)c1Cl` gave OTUD3 block 18.1, USP30 block 11.2, USP28 block -3.2 and USP17 inh 59.5*.
O=S1(=O)CCN(Cc2cccnc2)c2c(F)nc(N3CCOCC3)c(F)c21 was read as OTUD3 block 7.4, USP30 block -5.5, USP28 block 7.7 and USP17 inh 54.0*.
Screening CC(C(=O)NCCc1ccccc1)n1nc(-c2ccccc2)c2cc(Cl)ccc21 (configuration not stated) returned OTUD3 block 34.4*, USP30 block 54.6*, USP28 block 17.8 and USP17 inh 47.9*.
CCOC(=O)c1ccc(N(C(=O)Cn2nnc3ccccc32)C(C(=O)NC(C)(C)C)c2cc(OC)c(OC)c(OC)c2)cc1 (configuration not stated) was read as OTUD3 block 15.1, USP30 block 29.8, USP28 block 7.6 and USP17 inh 30.1*.
For Cc1cc(C)cc(-n2ccnc(SCC(=O)Nc3cccc(Cl)c3)c2=O)c1 the results were OTUD3 block 11.3, USP30 block 54.5*, USP28 block 20.4 and USP17 inh 34.2*.
`COc1ccccc1-c1nc2c3cnn(-c4ccc(C)cc4)c3ncn2n1` gave OTUD3 block 15.8, USP30 block 29.8, USP28 block 11.2 and USP17 inh 29.8.
Screening COc1c(C)c2c(c(O)c1C/C=C(\C)C(O)CC(=O)O)C(=O)OC2 (configuration not stated) returned OTUD3 block 8.1, USP30 block 38.0*, USP28 block 12.2 and USP17 inh 0.4.
For Cc1ccc(NC(=O)c2cc(-c3ccccc3)c(N3CCOCC3)s2)cc1 the results were OTUD3 block 1.7, USP30 block -31.7, USP28 block 0.1 and USP17 inh -9.6.
For CC(OC(=O)CNS(=O)(=O)c1ccc2ccccc2c1)C(=O)Nc1ccc(Cl)cc1Cl (configuration not stated) the results were OTUD3 block 15.2, USP30 block 45.9* and USP28 block 21.2.
COc1ccc(CN2CCC3(CC2)CCN(c2cncnc2)C3=O)cc1 was read as OTUD3 block 14.3, USP30 block 29.6, USP28 block 12.7 and USP17 inh -1.8.
`CCCNC(=O)[C@H](Cc1ccccc1)NC(=O)N1CCn2c1nc1ccccc12` gave OTUD3 block 8.8, USP30 block 39.3*, USP28 block 4.9 and USP17 inh 40.3*.
For CCn1c(C(NC(=O)c2ccc(OC)c(OC)c2)c2ccccc2)nc2ccccc21 (configuration not stated) the results were OTUD3 block -1.0, USP30 block -14.8, USP28 block 1.5 and USP17 inh 0.0.
